Rows were chosen to be rich in hits. Some 5.9% of all compounds tested hit in one or more screens of this group.
rCAG RNA binder – binds r(CAG) RNA repeats | r(CAG) RNA repeat, TO-PRO-1 dye displacement fluorescence | inhibition, % at 3 µM | 370,000 tested, 1.3% active | AID 651821;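 active = inhibition above the plate cutoff, the mean of all test compounds on that plate plus 3 SD, cut at about 35% in these data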;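 note: 0% = DMSO alone and 100% = 100 µM mitoxantrone as full dye displacement; higher means more dye released from RNA so lower well fluorescence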
ALR inh – inhibitors of human sulfhydryl oxidase ALR; purified ALR, DTT oxidation, H2O2 HRP-luminol luminescence; inhibition, % (concentration not given with the values); 290,000 tested, 3.8% active;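 active = mean replicate inhibition above about 79%, with every replicate also reaching it, limit read from the data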
Target sequence (P55789 whole entry, looked up): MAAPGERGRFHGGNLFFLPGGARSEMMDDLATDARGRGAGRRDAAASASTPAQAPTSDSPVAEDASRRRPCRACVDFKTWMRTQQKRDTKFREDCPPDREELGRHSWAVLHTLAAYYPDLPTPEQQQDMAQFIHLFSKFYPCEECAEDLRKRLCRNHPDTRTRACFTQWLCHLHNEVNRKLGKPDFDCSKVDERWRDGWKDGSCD
Rtt109 HAT inh – C. albicans Rtt109 histone acetyltransferase inhibition; purified Rtt109/Vps75, ThioGlo CoA-SH fluorescence, 4 h; Q5AAJ8; 330,000 tested, 0.16% active; inhibition, % at 34.9 µM;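 active = inhibition of at least 50% in every replicate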
Target sequence (Q5AAJ8 whole entry, looked up): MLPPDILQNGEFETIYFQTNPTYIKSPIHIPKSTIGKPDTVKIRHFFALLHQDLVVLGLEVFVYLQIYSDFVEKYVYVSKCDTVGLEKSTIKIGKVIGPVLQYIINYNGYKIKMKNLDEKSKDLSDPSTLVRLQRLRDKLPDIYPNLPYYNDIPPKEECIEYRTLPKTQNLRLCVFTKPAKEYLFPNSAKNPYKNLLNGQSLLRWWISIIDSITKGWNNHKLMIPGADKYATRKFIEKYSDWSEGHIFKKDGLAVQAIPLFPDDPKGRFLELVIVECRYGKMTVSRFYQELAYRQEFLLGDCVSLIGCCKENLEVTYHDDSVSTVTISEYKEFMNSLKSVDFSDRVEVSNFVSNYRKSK
ABHD5 PLIN5 PPI – blocks binding of human ABHD5 to perilipin-5; Q00G26+Q8WTS1; inhibition, % at 4 µM; 360,000 tested, 0.78% active; Split G. princeps luciferase complementation, luminescence, 4 h; AID 602281;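 active = inhibition above the mean inhibition across every tested compound plus 3 SD, cut at about 22% in these data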;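 note: 0% = DMSO only wells and the 100% control is not disclosed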
PRMT1 inh – PRMT1 (human) inhibition, primary screen; Q99873; recombinant PRMT1, activity-based probe fluorescence polarization; inhibition, % at 2.79 µM; 370,000 tested, 1.3% active; AID 652257;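 active = inhibition above about 21% made by adding two undisclosed values, limit read from the data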
LANA-H2A inh – blocks KSHV LANA binding to histone H2A/H2B. cell-free LANA-H2A/H2B peptide, fluorescence polarization. 320,000 tested, 0.6% active. inhibition, % (no concentration beside the values); in the data active = inhibition mostly above about 10%, no sharp cut-off; inactive = mostly below about 6.7%
An asterisk follows results filed as active; ? = inconclusive; . = no result shown; ! = not active in a repeat.

SMILES	rCAG RNA binder	ALR inh	Rtt109 HAT inh	ABHD5 PLIN5 PPI	PRMT1 inh	LANA-H2A inh
CC(C)c1ccc(NC2CCCN(C(=O)c3ccc(N4CCOCC4)cc3)C2)cc1 (centres undefined)	-9	98*	0	-6	1	6
CCN(CCNC(=O)C1CCC(=O)N1Cc1ccc(C)cc1)c1ccccc1 (centres undefined)	-6	.	-6	-2	2	-1
Cc1nc2ccc(-c3nc4cc(N)ccc4o3)cc2[nH]1	4	98*	-2	-3	-1	2
COC(=O)[C@]12C[C@H](CC(=O)N3CCCCC3)C(=O)N(CCc3ccc(OC)c(OC)c3)C1=C[C@H](C(C)C)O[C@@H]2C1CC1	0	.	.	.	-5	.
CC(=O)c1cccc(CN2CCCC(C(=O)Nc3ccc(-c4ccco4)cc3)C2)c1 (centres undefined)	8	3	-5	30*	9	0
Cc1cc(CNC(=O)COc2ccccc2)c2ccccc2n1	-4	.	?	-4	-1	.
CN(C)c1ccc(/C=N/N=C2/SC(CC(=O)O)C(=O)N2c2ccc(O)cc2)cc1 (centres undefined)	16	97*	-31	5	1	1
CC(=O)C1=C(c2ccccc2)N(C(C)=O)n2c(C)nnc2S1	-1	99*	4	18	73*	3
OCCCc1nc2n(n1)C(c1cccs1)C=C(c1ccc(Br)cc1)N2 (centres undefined)	.	25	.	.	.	102*
Cc1cc(NC(=S)Nc2ccccc2)ccc1Br	-1	-3	-1	-11	-1	22*
CC1CN(C(=O)COC(=O)c2ccc(Cl)nc2)CC(C)O1 (centres undefined)	-5	91*	10	7	-3	3
CCOC(=O)N1CCN(c2c(NCCCN(CC)c3cccc(C)c3)c(=O)c2=O)CC1	2	99*	13	-4	1	-2
CC1CC(C)CN(S(=O)(=O)c2cccc3cccnc23)C1 (centres undefined)	0	92*	-24	-1	-1	-4
CC1(C(=O)NCCc2c[nH]c3ccccc23)CCN1CC1CCCCC1 (centres undefined)	0	.	.	2	-3	.
O=C1NC[C@H](CCCCN2C[C@H](Cc3ccccc3)N(CCC3CCCCC3)C(=O)C2=O)N(CCc2ccc(O)cc2)C1=O	7	.	.	12	2	.
Cc1ccc(CCNC(=O)c2cc(-c3ccncc3)nc3ccc(S(=O)(=O)N4CCOCC4)cc23)cc1	1	.	29	4	-2	-2
COC[C@H]1O[C@]2(c3ccccc3)CO[C@H]1[C@@H](/C=C/c1ccccc1)C2	0	.	.	.	-3	.
CCCCS(=O)(=O)N1C2=NC(C(=O)OCC)=C(C(=O)OCC)C3N(Cc4ccc(Br)cc4)c4ccccc4[C@]23C[C@H]1C(=O)OC (some centres undefined)	13	.	.	.	-1	.
COc1cc(C2NC(=S)NC(C)=C2C(=O)OC(C)C)ccc1OC(C)C (centres undefined)	-4	96*	3	-9	2	5
O=C(NN=C1CCCC1)c1n[nH]c2c1CCCC2	2	99*	8	-4	-4	-1
COC(=O)C(C(=O)Nc1ccccc1C)C1CCCC1 (centres undefined)	2	-3	3	1	5	2
COCCNC(=S)N/N=C(\C)c1ccc(O)cc1	-2	99*	4	0	0	2
O=C(NCc1ccccc1)OCCN1C(=O)CCC12CCC(c1ccccc1)CC2 (centres undefined)	0	.	.	.	-7	.
NC(=O)c1ccccc1NC(=O)/C=C/c1ccc(Cl)cc1	3	-5	2	1	4	-1
C1CCC(C(CC2CCCCN2)C2CCCCC2)CC1 (centres undefined)	11	.	78*!	8	-5	-13
SMILES	rCAG RNA binder	ALR inh	Rtt109 HAT inh	ABHD5 PLIN5 PPI	PRMT1 inh	LANA-H2A inh
CN1c2ccccc2C(O)=C(C(=S)Nc2ccc(Cl)cc2)S1(=O)=O	68*	.	20	-14	11	4
C[C@@H]1/C=C/CC(=O)N[C@H](c2ccccc2)[C@H](C)/C=C/CC(=O)N[C@@H]1c1ccccc1	2	.	.	.	-2	.
Cc1oc(C(=O)O)cc1CSCc1ccoc1C(=O)O	2	12	0	-2	2	-3
CSc1nsc(SCC(=O)Nc2ccc(C(N)=O)cc2)n1	0	-8	-8	7	4	31*
CCOC(=O)C1CCCN(C(=O)C2c3ccccc3Oc3ccccc32)C1 (centres undefined)	-8	-8	10	0	11	71*
Nc1ccc(-c2nc3ccc(N)cc3s2)cc1	4	99*	-12	4	-1	-5
COc1ccc(Cn2ccc3ccc(-c4ccc5ccn(Cc6ccccc6)c5c4)cc32)cc1	18	.	.	.	-2	.
C(=N\n1cnnc1)/c1cn(Cc2ccccc2)c2ccccc12	0	-4	5	6	1	0
O=C(O)CCC(=O)Nc1cccc(C(=O)Nc2ccc(Br)cc2)c1	3	0	-2	5	3	4
CCC(=O)N1CCc2cc(S(=O)(=O)CCC(=O)Nc3cccc(F)c3)ccc21	-3	98*	.	-5	4	0
CC(=O)/C(=N/Nc1ccccc1C)N1CCOCC1	2	0	-5	1	3	1
Cc1occc1C(=O)Nc1nnc(C(F)(F)F)s1	2	9	16	4	0	4
C=CCN1[C@H](Cc2ccccc2)COc2cccc(N3CCSCC3)c2S1(=O)=O	2	.	.	.	2	.
Oc1ccc(-c2nnc(Nc3cccc(O)c3)c3ccccc23)cc1	6	98*	-1	-3	-1	-1
O=c1[nH]c(=S)[nH]c2sccc12	1	97*	7	-3	2	-4
Cc1onc(C(=O)N2CCN(C(c3ccc(F)cc3)c3ccc(F)cc3)CC2)c1[N+](=O)[O-]	.	.	.	.	0	.
OC1C=CSc2nc3ccccc3n21 (centres undefined)	3	86*	3	12	-1	3
CCOc1ccc(N2C(=O)CC(SCCN)C2=O)cc1 (centres undefined)	6	-19	-1	-5	22*	3
Cc1ccc(-c2csc(NC(=O)CSc3nc4ccccc4[nH]3)n2)cc1	14	.	5	-5	-1	.
CC(C)C12CN3CC(C(C)C)(CN(C1)C3c1ccccc1)C2O (centres undefined)	-3	0	-2	14	-1	8.5*
CCCN1CCC(=O)N([C@H](CSc2ccc(OC)cc2)c2ccccc2)CC1	-5	98*	-2	8	11	-4
Cn1c(=O)c2[nH]c(Nc3ccccc3)nc2n(C)c1=O	32	89*	-13	3	0	-1

From PubChem
